According to PubChem BioAssay (NCI):
This is part of a sample that, as a whole, favours compounds with a hit. Of some 83,000 tested, about 20% had one in any assay.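 Results are percent growth after 48 hours of single-concentration exposure. 100 means growth as in untreated cells, lower positive values show inhibition; negative values down to -100 show cell death.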 A number with no mark means an inactive call. Activity calls are given as the source filed them. How the source made its calls: active means growth percent below 10; inactive means the rest.

The compounds below were run on UO-31 renal (assay: NCI-60 one-dose screen, 48 h (100 = growth as untreated, 0 = no growth, -100 = all killed)). Settings: 10 µM.
`Cc1ccc(C(=O)N/C(=C2/OCCN2C)[P+](c2ccccc2)(c2ccccc2)c2ccccc2)cc1` was tested, and the growth was 85.4%. With `CN(C)c1ccc(/C=C/c2nc3ccccc3c(=O)n2CC(=O)Nc2ccc(Cl)cc2)cc1` the growth was 87.4%. In the case of `Cc1ccc(CNC(=O)Cc2ccc3c(c2)CN(C2CCC(=O)NC2=O)C3=O)cc1` (stereo not drawn), the growth is reported as -21.3% (active). In the case of `Cc1ccn2c(C(=O)c3ccccc3)cc(-c3cc(-c4ccc(N(C)C)cc4)c(C#N)c(N)n3)c2c1`, the growth is reported as 65.4%. With `CCOP(=O)(OCC)O[C@H]1CCC(=O)[C@@H]2[C@H]1[C@H]1C[C@@H]3[C@@]4(C)CCCC(C)(C(=O)OC)[C@@H]4CC[C@@]23C=C1C(C)C` (stereo partly drawn) the growth was 53.5%. `C#CCNC(=O)CCC(=O)OC[C@]12CC[C@@H](C(=C)C)[C@@H]1C1CC[C@@H]3[C@@]4(C)CCCNC(C)(C)[C@@H]4CC[C@@]3(C)[C@]1(C)CC2` (stereo partly drawn) gave a growth of 33.5%. Work on `C/C(=N\N=C\c1ccc(N(C)C)cc1)c1ccc2c(c1)Nc1ccccc1S2` yielded a growth of 57.4%. For `O=C(Nc1ccc(Cl)c([N+](=O)[O-])c1)Nc1ccc(Cl)c([N+](=O)[O-])c1`, the growth was -2.65% (active). In the case of `COc1ccc(CN2[C@H](C(=O)NCc3ccc(C(=O)NO)cc3)Cc3c([nH]c4ccccc34)[C@H]2C2CC2)cc1`, the growth is reported as 66.4%. `O=C(NO)c1ccc(CNC(=O)[C@H]2Cc3c([nH]c4ccccc34)[C@H](c3ccc(Cl)cc3)N2)cc1` was tested, and the growth was 21.8%. In the case of `O=C(Cn1nc(-c2ccccc2)ccc1=O)NN1C(=O)c2ccccc2C1=O`, the growth is reported as 85.8%. For `OCc1[nH]nc2cc(Nc3ncc4ccc(Br)c(OC5CCC(O)CC5)c4n3)ccc12` (stereo not drawn), the growth was -27.2% (active). Compound `COc1cc2c3c(n(CCCNCCO)c(=O)c2cc1OC)-c1nc2c(cc1C3=O)OCO2` has a growth of 24.4%. For `COc1ccc(CN2[C@H](C(=O)NCCCCCCC(=O)NO)Cc3c([nH]c4ccccc34)[C@H]2C2CC2)cc1`, the growth was 7.67% (active). `COc1ccc(C2N(c3ccc(Br)cc3)N=C(C(C)=O)N2[C@H]2[C@H](OC(C)=O)O[C@H](COC(C)=O)[C@@H](OC(C)=O)[C@@H]2OC(C)=O)cc1` (stereo partly drawn) was tested, and the growth was 44.5%. `CN1C(=O)N(C)C2SC(N/N=C/c3cccs3)=NC21` (stereo not drawn) showed a growth of 40.3%. `Cc1cc(C)nc(/N=C(\N)Nc2ccc(S(=O)(=O)Nc3nc(C)cc(C)n3)cc2)n1` was tested, and the growth was 85%. With `O=C(Cc1ccc2c(c1)CN(C1CCC(=O)NC1=O)C2=O)NCCc1ccccc1` (stereo not drawn) the growth was -10.4% (active). For `CCNCCCn1c2c(c3cc(OC)c(OC)cc3c1=O)C(=O)c1cc3c(nc1-2)OCO3`, the growth was -97.8% (active). In the case of `O=C(CNc1nc(-c2ccccc2)cs1)Nc1ccc(Cl)cc1[N+](=O)[O-]`, the growth is reported as -56.4% (active). In the case of `Cc1ccc2nc(-c3ccc(-c4nnc(SCC(=O)Nc5ccc(Cl)cc5)o4)cc3)[nH]c2c1`, the growth is reported as 56.6%. Work on `Cc1ccc(C(=O)NNC(=O)CSc2nc3ccccc3c(=O)[nH]2)cc1` yielded a growth of 75.2%. `CN(C)CCNC(=O)OCCCCOc1cc(O)c2c(=O)cc(-c3ccccc3)oc2c1` was tested, and the growth was -91.2% (active). `CCCCSc1nc(Nc2ccc(/C(C)=N/NC(N)=S)cc2)c(C#N)c(-c2ccccc2)n1` gave a growth of 11.8%. Compound `O=c1[nH]c2ccccc2cc1CSc1ccc(Nc2nccc(-c3ccc4c(c3)OCO4)n2)cc1` has a growth of 95.6%. `COc1cc2oc(-c3cccc(C(=O)Nc4ccc(Cl)cc4)c3)cc(=O)c2c(OCCNC(=O)CNC(=O)OC(C)(C)C)c1OC` was tested, and the growth was 49.7%. `Cc1ccc2nc(-c3ccc(-c4nnc(SCC(=O)Nc5ccc(Br)cc5)o4)cc3)[nH]c2c1` was tested, and the growth was 51.5%. With `COc1ccc(CN2[C@@H](C(=O)NCc3ccc(C(=O)NO)cc3)Cc3c([nH]c4ccccc34)[C@@H]2C)cc1` the growth was 36%. In the case of `O=C(CNc1nc(-c2ccccc2)cs1)Nc1cccc(Cl)c1`, the growth is reported as 9.97% (active). Work on `NS(=O)(=O)c1ccc(NC(=O)CSc2ccc(-c3ccc(Cl)cc3)nn2)c(Br)c1` yielded a growth of 91%. With `Clc1ccc2c(N/N=C/c3c[nH]c4ccc(Br)cc34)ccnc2c1` the growth was -95.8% (active). `Cc1ccc(-c2ccc(SCC(=O)Nc3ccc(S(N)(=O)=O)cc3Br)nn2)cc1` was tested, and the growth was 70.6%. With `CC(=O)Nc1ccc(-c2cn(-c3cccc(C(=O)Nc4cccc(OC(F)(F)F)c4)c3)nn2)cn1` the growth was 131%.
